Assay results published in article PMC7862700, “An all-to-all approach to the identification of sequence-specific readers for epigenetic DNA modifications on cytosine”.

Key:
Test in all cases: DAPPL (digital affinity profiling via proximity ligation, sequencing); 10 mM Tris-HCl pH 7.5, 50 mM NaCl, 1 mM DTT, 4% glycerol, room temperature, 30 min; GST-TFs on glutathione beads, 16-mer random dsDNA library, 0.1% formaldehyde crosslink after washing; high values mean tight binding
Conditions in all cases: protein: recombinant; tags: N-terminal GST; dsDNA, one strand shown
ERF = target: T1, ERF (Homo sapiens, UniProt P50548 1-548)
T1 sequence: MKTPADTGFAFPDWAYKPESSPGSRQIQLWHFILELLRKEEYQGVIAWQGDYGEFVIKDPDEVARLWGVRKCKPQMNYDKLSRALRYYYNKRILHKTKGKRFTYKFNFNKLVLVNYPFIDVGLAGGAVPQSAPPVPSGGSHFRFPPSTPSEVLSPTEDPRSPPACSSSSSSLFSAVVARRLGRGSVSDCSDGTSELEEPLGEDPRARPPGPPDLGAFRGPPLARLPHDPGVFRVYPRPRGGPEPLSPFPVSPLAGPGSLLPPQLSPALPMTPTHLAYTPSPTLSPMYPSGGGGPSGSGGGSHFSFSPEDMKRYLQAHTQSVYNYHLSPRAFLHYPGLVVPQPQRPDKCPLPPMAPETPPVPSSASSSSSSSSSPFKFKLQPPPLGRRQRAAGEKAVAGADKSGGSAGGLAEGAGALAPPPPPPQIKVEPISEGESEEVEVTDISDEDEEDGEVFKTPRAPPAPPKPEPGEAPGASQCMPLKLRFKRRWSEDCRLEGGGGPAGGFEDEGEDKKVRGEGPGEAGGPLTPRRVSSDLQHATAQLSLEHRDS
Outline: (§1)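 GST fusions of human transcription factors were expressed in yeast and captured with glutathione beads. Once given DNA barcodes and pooled alongside a tag-only sample, they were incubated for 30 min at room temperature with 200 nmole of a random double-stranded 16-mer DNA library in Tris/NaCl/DTT/glycerol buffer, then washed, crosslinked (0.1% formaldehyde), proximity-ligated, PCR-amplified and sequenced on an Illumina NextSeq500. The binding signal of each hexamer is its read frequency for a factor divided by its frequency for the tag-only sample.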

ETV3L = target: T2, ETV3L (Homo sapiens, UniProt Q6ZN32 1-361)
T2 sequence: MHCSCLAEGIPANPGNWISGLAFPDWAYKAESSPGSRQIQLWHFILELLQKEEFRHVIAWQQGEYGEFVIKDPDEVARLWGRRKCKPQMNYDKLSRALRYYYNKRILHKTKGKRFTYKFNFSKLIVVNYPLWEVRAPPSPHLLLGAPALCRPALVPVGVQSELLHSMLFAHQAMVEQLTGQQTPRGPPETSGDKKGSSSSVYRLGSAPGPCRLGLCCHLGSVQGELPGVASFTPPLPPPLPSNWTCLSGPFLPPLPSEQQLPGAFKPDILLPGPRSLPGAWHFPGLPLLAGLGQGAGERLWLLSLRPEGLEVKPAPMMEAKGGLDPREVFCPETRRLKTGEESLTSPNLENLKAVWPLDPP
Outline: as §1

ETS2 = target: T3, ETS2 (Homo sapiens, UniProt P15036 1-469)
T3 sequence: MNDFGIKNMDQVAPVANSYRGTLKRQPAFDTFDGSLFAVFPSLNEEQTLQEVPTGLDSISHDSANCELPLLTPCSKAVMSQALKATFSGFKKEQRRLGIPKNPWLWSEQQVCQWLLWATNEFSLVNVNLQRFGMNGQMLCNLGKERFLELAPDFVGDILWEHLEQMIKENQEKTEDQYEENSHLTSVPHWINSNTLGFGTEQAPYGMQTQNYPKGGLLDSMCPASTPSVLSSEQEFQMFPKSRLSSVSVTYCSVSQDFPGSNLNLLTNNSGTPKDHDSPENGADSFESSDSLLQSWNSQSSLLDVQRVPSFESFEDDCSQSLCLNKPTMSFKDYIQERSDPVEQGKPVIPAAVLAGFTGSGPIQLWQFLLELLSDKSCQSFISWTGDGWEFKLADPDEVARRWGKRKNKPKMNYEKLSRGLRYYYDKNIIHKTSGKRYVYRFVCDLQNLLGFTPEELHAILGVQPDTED
Outline: as §1

SPDEF = target: T4, SPDEF (Homo sapiens, UniProt O95238 1-335)
T4 sequence: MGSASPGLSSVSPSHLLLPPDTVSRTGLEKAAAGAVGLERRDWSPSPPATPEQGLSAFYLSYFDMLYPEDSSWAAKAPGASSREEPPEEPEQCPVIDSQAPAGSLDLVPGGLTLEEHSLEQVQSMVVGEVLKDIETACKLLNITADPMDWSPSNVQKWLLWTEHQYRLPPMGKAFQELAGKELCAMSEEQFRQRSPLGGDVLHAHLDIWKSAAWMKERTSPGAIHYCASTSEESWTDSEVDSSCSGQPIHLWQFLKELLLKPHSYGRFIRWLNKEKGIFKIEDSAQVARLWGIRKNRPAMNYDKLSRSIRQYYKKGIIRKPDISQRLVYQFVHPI
Outline: as §1

ETV7 = target: T5, ETV7 (Homo sapiens, UniProt Q9Y603 1-341)
T5 sequence: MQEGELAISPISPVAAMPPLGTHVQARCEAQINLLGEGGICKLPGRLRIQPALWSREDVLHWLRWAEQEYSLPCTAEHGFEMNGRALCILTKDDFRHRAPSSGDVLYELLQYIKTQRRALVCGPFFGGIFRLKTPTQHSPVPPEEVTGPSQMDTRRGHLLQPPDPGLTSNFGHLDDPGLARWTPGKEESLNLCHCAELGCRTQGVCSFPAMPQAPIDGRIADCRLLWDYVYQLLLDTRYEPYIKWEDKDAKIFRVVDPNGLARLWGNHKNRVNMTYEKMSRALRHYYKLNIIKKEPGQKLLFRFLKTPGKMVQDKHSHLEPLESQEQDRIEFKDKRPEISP
Outline: as §1

ELF5 = target: T6, ELF5 (Homo sapiens, UniProt Q9UKW6-2 1-255)
T6 sequence: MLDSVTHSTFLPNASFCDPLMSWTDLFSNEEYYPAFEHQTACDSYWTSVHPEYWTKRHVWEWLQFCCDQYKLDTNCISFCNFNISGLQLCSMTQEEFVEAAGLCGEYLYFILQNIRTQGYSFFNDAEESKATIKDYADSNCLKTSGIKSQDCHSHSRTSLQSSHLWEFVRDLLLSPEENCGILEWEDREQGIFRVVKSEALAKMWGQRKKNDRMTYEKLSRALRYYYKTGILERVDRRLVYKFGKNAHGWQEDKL
Outline: as §1

ETV3 = target: T7, ETV3 (Homo sapiens, UniProt P41162-2 1-143)
T7 sequence: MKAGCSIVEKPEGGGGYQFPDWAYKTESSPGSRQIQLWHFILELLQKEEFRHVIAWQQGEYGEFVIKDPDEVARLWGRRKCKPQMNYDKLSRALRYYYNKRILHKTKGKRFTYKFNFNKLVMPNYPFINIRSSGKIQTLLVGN
Outline: as §1

ETV6 = ETV6 (Homo sapiens, UniProt P41212 1-452)
Outline: as §1

Sequence of ETV6 (P41212 whole entry): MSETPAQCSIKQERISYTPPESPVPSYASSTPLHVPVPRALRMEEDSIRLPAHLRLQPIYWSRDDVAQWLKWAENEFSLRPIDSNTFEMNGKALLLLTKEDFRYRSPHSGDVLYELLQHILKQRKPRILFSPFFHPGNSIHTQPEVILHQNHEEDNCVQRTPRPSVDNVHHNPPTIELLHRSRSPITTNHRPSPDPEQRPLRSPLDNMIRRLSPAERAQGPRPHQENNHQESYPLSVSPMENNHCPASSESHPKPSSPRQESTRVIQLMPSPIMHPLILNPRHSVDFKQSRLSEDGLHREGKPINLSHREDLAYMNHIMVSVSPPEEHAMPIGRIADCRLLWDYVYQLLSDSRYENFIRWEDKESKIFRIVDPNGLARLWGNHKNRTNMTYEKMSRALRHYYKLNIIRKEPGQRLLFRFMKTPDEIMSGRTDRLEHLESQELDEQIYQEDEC

Sequence	binding signal (ERF)	binding signal (ETV3L)	binding signal (ETS2)	binding signal (SPDEF)	binding signal (ETV7)	binding signal (ELF5)	binding signal (ETV3)	binding signal (ETV6)
ATGGGC	1.17 fold enrichment (6-mer frequency, TF over GST control)	1.3 fold enrichment (6-mer frequency, TF over GST control)	1.28 fold enrichment (6-mer frequency, TF over GST control)	1.24 fold enrichment (6-mer frequency, TF over GST control)	1.22 fold enrichment (6-mer frequency, TF over GST control)	1.26 fold enrichment (6-mer frequency, TF over GST control)	1.23 fold enrichment (6-mer frequency, TF over GST control)	1.33 fold enrichment (6-mer frequency, TF over GST control)
TATCTG	1.2 fold enrichment (6-mer frequency, TF over GST control)	1.41 fold enrichment (6-mer frequency, TF over GST control)	1.11 fold enrichment (6-mer frequency, TF over GST control)	1.13 fold enrichment (6-mer frequency, TF over GST control)	1.2 fold enrichment (6-mer frequency, TF over GST control)	1.14 fold enrichment (6-mer frequency, TF over GST control)	1.21 fold enrichment (6-mer frequency, TF over GST control)	1.17 fold enrichment (6-mer frequency, TF over GST control)
ACCGTC	1.25 fold enrichment (6-mer frequency, TF over GST control)	1.23 fold enrichment (6-mer frequency, TF over GST control)	1.28 fold enrichment (6-mer frequency, TF over GST control)	1.35 fold enrichment (6-mer frequency, TF over GST control)	1.09 fold enrichment (6-mer frequency, TF over GST control)	1.08 fold enrichment (6-mer frequency, TF over GST control)	1.2 fold enrichment (6-mer frequency, TF over GST control)	1.21 fold enrichment (6-mer frequency, TF over GST control)
TAGTGT	1.02 fold enrichment (6-mer frequency, TF over GST control)	1.04 fold enrichment (6-mer frequency, TF over GST control)	1.11 fold enrichment (6-mer frequency, TF over GST control)	1.18 fold enrichment (6-mer frequency, TF over GST control)	1.2 fold enrichment (6-mer frequency, TF over GST control)	1.14 fold enrichment (6-mer frequency, TF over GST control)	1.13 fold enrichment (6-mer frequency, TF over GST control)	1.02 fold enrichment (6-mer frequency, TF over GST control)
CGGTTT	1.23 fold enrichment (6-mer frequency, TF over GST control)	1.14 fold enrichment (6-mer frequency, TF over GST control)	1.2 fold enrichment (6-mer frequency, TF over GST control)	1.36 fold enrichment (6-mer frequency, TF over GST control)	1.2 fold enrichment (6-mer frequency, TF over GST control)	1.31 fold enrichment (6-mer frequency, TF over GST control)	1.22 fold enrichment (6-mer frequency, TF over GST control)	1.23 fold enrichment (6-mer frequency, TF over GST control)
CCCACT	1.42 fold enrichment (6-mer frequency, TF over GST control)	1.37 fold enrichment (6-mer frequency, TF over GST control)	1.32 fold enrichment (6-mer frequency, TF over GST control)	1.27 fold enrichment (6-mer frequency, TF over GST control)	1.28 fold enrichment (6-mer frequency, TF over GST control)	1.31 fold enrichment (6-mer frequency, TF over GST control)	1.32 fold enrichment (6-mer frequency, TF over GST control)	1.37 fold enrichment (6-mer frequency, TF over GST control)
GAAACG	1.27 fold enrichment (6-mer frequency, TF over GST control)	1.18 fold enrichment (6-mer frequency, TF over GST control)	1.17 fold enrichment (6-mer frequency, TF over GST control)	1.23 fold enrichment (6-mer frequency, TF over GST control)	1.4 fold enrichment (6-mer frequency, TF over GST control)	1.29 fold enrichment (6-mer frequency, TF over GST control)	1.28 fold enrichment (6-mer frequency, TF over GST control)	1.34 fold enrichment (6-mer frequency, TF over GST control)
GCTATG	1.26 fold enrichment (6-mer frequency, TF over GST control)	1.16 fold enrichment (6-mer frequency, TF over GST control)	1.26 fold enrichment (6-mer frequency, TF over GST control)	1.23 fold enrichment (6-mer frequency, TF over GST control)	1.3 fold enrichment (6-mer frequency, TF over GST control)	1.14 fold enrichment (6-mer frequency, TF over GST control)	1.23 fold enrichment (6-mer frequency, TF over GST control)	1.1 fold enrichment (6-mer frequency, TF over GST control)
CTAAAA	1.2 fold enrichment (6-mer frequency, TF over GST control)	1.2 fold enrichment (6-mer frequency, TF over GST control)	1.21 fold enrichment (6-mer frequency, TF over GST control)	1.19 fold enrichment (6-mer frequency, TF over GST control)	1.1 fold enrichment (6-mer frequency, TF over GST control)	1.11 fold enrichment (6-mer frequency, TF over GST control)	1.12 fold enrichment (6-mer frequency, TF over GST control)	1.15 fold enrichment (6-mer frequency, TF over GST control)
AAGATA	1.17 fold enrichment (6-mer frequency, TF over GST control)	1.09 fold enrichment (6-mer frequency, TF over GST control)	1.1 fold enrichment (6-mer frequency, TF over GST control)	1.1 fold enrichment (6-mer frequency, TF over GST control)	1.1 fold enrichment (6-mer frequency, TF over GST control)	1.07 fold enrichment (6-mer frequency, TF over GST control)	1.11 fold enrichment (6-mer frequency, TF over GST control)	1.14 fold enrichment (6-mer frequency, TF over GST control)
CCCACC	1.16 fold enrichment (6-mer frequency, TF over GST control)	1.05 fold enrichment (6-mer frequency, TF over GST control)	1.02 fold enrichment (6-mer frequency, TF over GST control)	1.12 fold enrichment (6-mer frequency, TF over GST control)	1.08 fold enrichment (6-mer frequency, TF over GST control)	1.15 fold enrichment (6-mer frequency, TF over GST control)	1.06 fold enrichment (6-mer frequency, TF over GST control)	1.12 fold enrichment (6-mer frequency, TF over GST control)
CCCTCT	1.41 fold enrichment (6-mer frequency, TF over GST control)	1.3 fold enrichment (6-mer frequency, TF over GST control)	1.36 fold enrichment (6-mer frequency, TF over GST control)	1.17 fold enrichment (6-mer frequency, TF over GST control)	1.27 fold enrichment (6-mer frequency, TF over GST control)	1.29 fold enrichment (6-mer frequency, TF over GST control)	1.4 fold enrichment (6-mer frequency, TF over GST control)	1.31 fold enrichment (6-mer frequency, TF over GST control)
TCGATG	1.08 fold enrichment (6-mer frequency, TF over GST control)	1.15 fold enrichment (6-mer frequency, TF over GST control)	1.03 fold enrichment (6-mer frequency, TF over GST control)	1.07 fold enrichment (6-mer frequency, TF over GST control)	1.17 fold enrichment (6-mer frequency, TF over GST control)	1.07 fold enrichment (6-mer frequency, TF over GST control)	1.1 fold enrichment (6-mer frequency, TF over GST control)	1.09 fold enrichment (6-mer frequency, TF over GST control)
TGACTC	1.21 fold enrichment (6-mer frequency, TF over GST control)	1.21 fold enrichment (6-mer frequency, TF over GST control)	1.38 fold enrichment (6-mer frequency, TF over GST control)	1.27 fold enrichment (6-mer frequency, TF over GST control)	1.41 fold enrichment (6-mer frequency, TF over GST control)	1.28 fold enrichment (6-mer frequency, TF over GST control)	1.32 fold enrichment (6-mer frequency, TF over GST control)	1.28 fold enrichment (6-mer frequency, TF over GST control)
ATAGCT	1.2 fold enrichment (6-mer frequency, TF over GST control)	1.13 fold enrichment (6-mer frequency, TF over GST control)	1.1 fold enrichment (6-mer frequency, TF over GST control)	1.07 fold enrichment (6-mer frequency, TF over GST control)	1.31 fold enrichment (6-mer frequency, TF over GST control)	1.07 fold enrichment (6-mer frequency, TF over GST control)	1.12 fold enrichment (6-mer frequency, TF over GST control)	1.13 fold enrichment (6-mer frequency, TF over GST control)
